Most compounds without a hit are left out; they make up all but 2.9% or so of the library.
Beta2AR agonist: agonists of human beta-2 adrenergic receptor inducing internalization | hit rate 0.43% among 340,000 | response, % (concentration not given with the values) | Am2.2-beta2AR cells, FAP receptor internalization, flow cytometry;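 active = response above a set limit, near 3 SD of response in nonfluorescent compounds, cut at about 42% in these data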
MEKK3 PB1 HTS: MEKK3-MEK5 PB1 interaction, increase or decrease; hit rate 1.4% among 290,000; binding response (% of control), % at 10 µM; AID 1529; bead-based flow cytometry, Alexa488-MEK5 binding to MEKK3; actives lie on both sides; 0 = blocked by unlabeled MEK5, 100 = vehicle; Q99759;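 active = binding response more than 3 SD above or below the average of its plate-row segment, actives on both sides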;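 note: Alexa488 bead fluorescence after subtracting the streptavidin-only scavenger bead signal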
MEKK2 WT-MEK5: raises or lowers MEK5 binding to wildtype human MEKK2 PB1 domain; bead flow cytometry, Alexa488-MEK5 binding to MEKK2 WT; actives lie on both sides; AID 1531; binding response (% of control), % at 10 µM; hit rate 1.1% among 290,000; Q9Y2U5; in the data active = binding response below about 67% or above about 130%
GRK2 aptamer HTS: blocks RNA aptamer binding to human GRK2 | bead flow cytometry, FAM-aptamer displacement from GRK2 | hit rate 0.59% among 330,000 | inhibition of aptamer binding, % at 10 µM | P25098;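 active = inhibition of aptamer binding above 40%, roughly 3 SD of noise, on plates passing a quality check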;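 note: median bead fluorescence of bound FAM aptamer so fluorescent compounds give negative values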
Target sequence (P25098 whole entry, looked up): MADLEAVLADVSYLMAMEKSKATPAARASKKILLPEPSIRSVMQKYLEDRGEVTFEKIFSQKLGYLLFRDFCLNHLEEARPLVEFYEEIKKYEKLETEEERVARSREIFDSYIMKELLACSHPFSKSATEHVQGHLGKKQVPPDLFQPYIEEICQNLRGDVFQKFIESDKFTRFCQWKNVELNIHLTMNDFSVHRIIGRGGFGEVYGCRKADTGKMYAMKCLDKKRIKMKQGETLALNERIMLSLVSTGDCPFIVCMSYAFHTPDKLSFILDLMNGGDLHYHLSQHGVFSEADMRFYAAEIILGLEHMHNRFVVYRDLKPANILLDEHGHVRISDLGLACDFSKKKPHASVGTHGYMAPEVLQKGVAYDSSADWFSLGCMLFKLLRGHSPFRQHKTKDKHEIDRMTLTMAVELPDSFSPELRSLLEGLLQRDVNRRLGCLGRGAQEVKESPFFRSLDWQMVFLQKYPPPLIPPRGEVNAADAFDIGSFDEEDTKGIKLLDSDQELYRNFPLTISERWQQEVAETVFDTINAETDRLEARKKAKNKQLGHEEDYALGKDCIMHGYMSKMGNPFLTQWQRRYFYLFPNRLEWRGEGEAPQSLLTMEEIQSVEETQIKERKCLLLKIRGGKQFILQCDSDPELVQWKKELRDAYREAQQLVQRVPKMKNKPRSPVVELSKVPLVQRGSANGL
MEKK2 mut-MEK5: signal of MEK5 binding to mutant human MEKK2 PB1 domain; bead flow cytometry, Alexa488-MEK5 binding to MEKK2 mutant; percent response, % at 10 µM; hit rate 0.35% among 290,000; AID 1530; in the data active = percent response above about 24%, passing the limit was not always enough
MEKK2wt confirm: raises or lowers MEK5 binding to wildtype human MEKK2, retest; binding response (% of control), % at 10 µM; bead flow cytometry, Alexa488-MEK5 binding to MEKK2 WT; actives lie on both sides; shares compounds with MEKK3 PB1 HTS; hit rate 2.4% among 5,900; in the data active = binding response below about 16% or above about 210%; inactive = in between
MEKK2mut-MEK5: signal of MEK5 binding to mutant human MEKK2, retest; shares compounds with MEKK3 PB1 HTS; bead flow cytometry, Alexa488-MEK5 binding to MEKK2 mutant; percent response, % at 10 µM; hit rate 2% among 5,900; in the data active = percent response mostly above about 71%, no sharp cut-off; inactive = mostly below about 38%;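 note: higher means compound restores mutant binding toward wildtype level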
MEKK3-MEK5 inh: confirmation of inhibitors of MEK5 binding to human MEKK3; shares compounds with MEKK3 PB1 HTS; bead flow cytometry, Alexa488-MEK5 binding to MEKK3; stronger effect = lower value; binding response (% of control), % at 10 µM; hit rate 1.8% among 5,900; AID 1894;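 active = binding response below 72% of control, or above a set upper limit, though filed actives all read lower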
A number is an active result; 0 = inactive; - = no result given; [ ] = remark or other dose.

SMILES	Beta2AR agonist	MEKK3 PB1 HTS	MEKK2 WT-MEK5	GRK2 aptamer HTS	MEKK2 mut-MEK5	MEKK2wt confirm	MEKK2mut-MEK5	MEKK3-MEK5 inh
O=C(CCC(=O)CCN1CCCCC1)CCN1CCCCC1	0	0	175	0	0	0	0	0
COc1ccc2[nH]cc(CCNC(C)=O)c2c1	0	0	0	0	44	0	0	0
CC1=NN(c2ccc(C)cc2)C(=O)/C1=C/c1ccc(-c2cc([N+](=O)[O-])ccc2O)o1	0	0	0	-	0	-	-	-
Cc1ccc(CNC(=O)COC(=O)CSc2ccc(Br)cc2C)cc1	0	130.0	0	0	0	0	0	0
COc1ccc(-c2nc3ccccc3c(=O)n2N)cc1	0	0	0	0	0	-	-	-
CCOc1ccc(CC(=O)N2CCN=C2SCc2ccc([N+](=O)[O-])cc2)cc1	0	0	0	0	0	-	-	-
COCCn1c(=O)[nH]c2cc(C(=O)NCCc3ccc(S(N)(=O)=O)cc3)ccc2c1=O	0	135.0	0	0	0	0	0	0
Nc1ccccc1C(=O)NNc1c2ccccc2nc2ccccc12	0	0	0	0	0	-	-	-
COc1ccccc1C(CNC(=O)c1cccc(S(=O)(=O)NCc2ccccc2)c1)N(C)C (configuration not stated)	0	-	-	0	-	-	-	-
COc1cccc(CNS(=O)(=O)c2ccc(S(=O)(=O)N3CCCC3)cc2)c1	0	0	601	0	454	0	0	0
Cn1nc(-c2ccc(C(=O)Nc3cccc(Cl)c3)cc2)c2ccccc2c1=O	0	34.0[inhibitor]	1.0[inhibitor]	0	0	0	0	0
COc1cc(/C=N/NC(=O)C2c3ccccc3Oc3ccccc32)ccc1O	0	122	0	0	0	0	0	0
CS(=O)(=O)NN1C(=O)c2ccccc2NC1c1cc2ccccc2nc1Cl (configuration not stated)	0	132	0	0	0	0	0	0
COc1cccc(CNC(=O)c2ccc(N3CCOCC3)c([N+](=O)[O-])c2)c1	0	0	0	0	0	-	-	-
N/C(Cc1ccc([N+](=O)[O-])cc1)=N\OC(=O)Cc1ccccc1	0	53[inhibitor]	0	0	0	0	0	0
COc1ccc(N2CCN(C(=O)c3ccc(CNS(=O)(=O)c4cc(C)ccc4C)cc3)CC2)cc1	0	0	0	0	0	-	-	-
O=C(NNC1=NC2(CCCC2)Cc2ccccc21)c1ccncc1	0	0	0	0	0	-	-	-
Cc1ccc(Cl)cc1NC(C#N)c1ccccc1 (configuration not stated)	0	129	0	0	0	0	0	0
CCCC(=O)NC(=S)NNC(=O)c1ccc([N+](=O)[O-])cc1	0	133	0	0	0	0	0	0
COC(=O)c1sc(S(=O)(=O)NCCC(=O)O)c(C(=O)OC)c1C	0	0	0	0	0	-	-	-
Cc1cccc(NC(=O)c2nc[nH]c2C(=O)N2CCc3ccccc3C2)c1	0	-	-	0	-	-	-	-
COc1ccc(CCN2CC(C(=O)NCc3cccc4[nH]ccc34)CCC2=O)cc1 (configuration not stated)	0	0	0	0	0	-	-	-
COc1ccc(C(=O)SC2=NCCS2)cc1	0	-2.0[inhibitor]	-11.0[inhibitor]	0	0	0	0	0
O=C(NC(=S)N1CCCCCC1)c1ccc(Cl)cc1Cl	0	0	0	0	0	-	-	-
COC(=O)CCC(=O)Nc1ccc(C)cc1OC(=O)CCC(=O)OC	0	0	0	0	28	0	0	0
CN1C(=O)OC(C)(C)C1=O	0	0	0	0	0	-	-	-
CCCN1CCC(=NNC(=O)CSc2cc(C)c(Br)cc2C)CC1	0	136	0	0	0	0	0	0
